The supplement of paper PMC6555819

Columns and labels:
Assay in all cases: PBM binding z-score (relative to random genomic background probes); higher = stronger binding; sequences stand for … in GC…GCGATTGACAGCGTAGAATGAAGG
[1] = test system: FXR:RXRa (NR concentration 270 nM, RXRa partner concentration 90 nM)
In short: (§1)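 Scanned fluorescence from custom Agilent 4×180K protein-binding microarrays was regression-normalized. Binding z-scores use random background probes as reference. Ligand-free nuclear receptor dimers were incubated on the arrays for 1 h and detected with antibodies against each partner (one per run).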

[2] = test system: LXRa:RXRa (NR concentration 270 nM, RXRa partner concentration 90 nM)
In short: as §1

[3] = test system: LXRa homodimer (NR concentration 270 nM)
In short: as §1

[4] = test system: LXRb:RXRa (NR concentration 270 nM, RXRa partner concentration 90 nM)
In short: as §1

[5] = test system: LXRb homodimer (NR concentration 270 nM)
In short: as §1

[6] = test system: PPARa:RXRa (NR concentration 270 nM, RXRa partner concentration 90 nM)
In short: as §1

[7] = test system: PPARg:RXRa (NR concentration 180 nM, RXRa partner concentration 90 nM)
In short: as §1

[8] = test system: PPARg:RXRa 270nM:90nM, anti-RXR (NR concentration 270 nM, RXRa partner concentration 90 nM)
In short: as §1

[9] = test system: PPARg:RXRa 30nM:10nM, anti-RXR (NR concentration 30 nM, RXRa partner concentration 10 nM)
In short: as §1

[10] = test system: PPARg:RXRa 90nM:30nM, anti-RXR (NR concentration 90 nM, RXRa partner concentration 30 nM)
In short: as §1

[11] = test system: PPARg:RXRa DBDmut IVT, anti-RXR (DBD mutation: RXRa K156A/R161A, NR concentration 270 nM, RXRa partner concentration 90 nM)
In short: as §1

[12] = test system: PPARg:RXRa IVT, anti-PPARg (NR concentration 270 nM, RXRa partner concentration 90 nM)
In short: as §1

[13] = test system: PPARg DBDmut:RXRa IVT, anti-PPARg (DBD mutation: PPARg1 K132A/R137A, NR concentration 270 nM, RXRa partner concentration 90 nM)
In short: as §1

[14] = test system: PPARg DBDmut IVT, anti-PPARg (DBD mutation: PPARg1 K132A/R137A, NR concentration 270 nM)
In short: as §1

[15] = test system: PPARg homodimer (NR concentration 180 nM)
In short: as §1

[16] = test system: PXR:RXRa (NR concentration 270 nM, RXRa partner concentration 90 nM)
In short: as §1

[17] = test system: PXR homodimer (NR concentration 270 nM)
In short: as §1

[18] = test system: RARa:RXR (NR concentration 270 nM, RXRa partner concentration 90 nM)
In short: as §1

[19] = test system: RARa homodimer (NR concentration 270 nM)
In short: as §1

[20] = test system: RARb:RXRa (NR concentration 270 nM, RXRa partner concentration 90 nM)
In short: as §1

Sequence	PBM binding z-score [1]	PBM binding z-score [2]	PBM binding z-score [3]	PBM binding z-score [4]	PBM binding z-score [5]	PBM binding z-score [6]	PBM binding z-score [7]	PBM binding z-score [8]	PBM binding z-score [9]	PBM binding z-score [10]	PBM binding z-score [11]	PBM binding z-score [12]	PBM binding z-score [13]	PBM binding z-score [14]	PBM binding z-score [15]	PBM binding z-score [16]	PBM binding z-score [17]	PBM binding z-score [18]	PBM binding z-score [19]	PBM binding z-score [20]
CCTTACGGGTCACTGACAGGTTATAGGATTTGGA	4.95	4.33	0.341	3.36	-0.182	5.09	4.36	4.46	1.48	3.55	3.61	3.81	0.353	-0.0191	2.26	3.57	0.377	4.38	0.591	4.08
CCTTGTTGGTCAAGGTCACACACGCTATAGGTAC	4.42	3.87	2.19	3.91	0.763	4.27	3.05	3.47	1.21	2.69	2.48	3.71	1.18	0.66	2.49	4.23	1.5	4.45	1.4	4.3
CCGACTGGGGCAAGGATACCATAACGCACAGCCA	-0.419	-0.243	-0.0407	-0.588	-1.01	0.158	1.6	1.16	-0.149	0.515	2.53	2.44	-1.12	-0.391	0.238	-0.678	-0.593	-0.387	0.23	0.558
ATCGAAAGGTCGTGAGGTGAGTCTACAGAAAGGC	4.96	3.75	0.0112	3.17	0.35	4.99	3.79	4.19	1.17	2.92	0.266	2.6	0.998	0.581	1.51	2.97	-0.0415	3.84	0.605	3.87
CGTCCAAGGTCAAAGTCAGTGAAAGAGACTCGAA	7.61	5.36	0.709	4.03	1.64	5.87	5.41	5.32	1.82	4.19	3.22	3.56	-0.516	-0.183	2.62	3.72	0.349	4.01	1.36	5.14
AGAATGACGTTATACGTAGATCAGGGAAGAAAGT	-0.751	-0.685	-0.265	-0.753	-0.294	-0.611	0.583	-0.509	-0.197	-0.37	-1.31	-0.2	0.276	1.24	-0.321	-0.696	0.0404	-0.492	-0.733	-0.573
